Screen size: about 400,000 compounds; about 2,100 (0.53%) were called active. Not shown: some 14% with an inconclusive outcome. How the calls were made is not given here. The sample as a whole holds a higher share of actives than the screen did.
Target: Ataxin-2 (Homo sapiens) (UniProt Q99700)
Assay: qHTS for Inhibitors of ATXN expression.
Type: functional

Sequence of Ataxin-2 (Homo sapiens) (Q99700 whole entry): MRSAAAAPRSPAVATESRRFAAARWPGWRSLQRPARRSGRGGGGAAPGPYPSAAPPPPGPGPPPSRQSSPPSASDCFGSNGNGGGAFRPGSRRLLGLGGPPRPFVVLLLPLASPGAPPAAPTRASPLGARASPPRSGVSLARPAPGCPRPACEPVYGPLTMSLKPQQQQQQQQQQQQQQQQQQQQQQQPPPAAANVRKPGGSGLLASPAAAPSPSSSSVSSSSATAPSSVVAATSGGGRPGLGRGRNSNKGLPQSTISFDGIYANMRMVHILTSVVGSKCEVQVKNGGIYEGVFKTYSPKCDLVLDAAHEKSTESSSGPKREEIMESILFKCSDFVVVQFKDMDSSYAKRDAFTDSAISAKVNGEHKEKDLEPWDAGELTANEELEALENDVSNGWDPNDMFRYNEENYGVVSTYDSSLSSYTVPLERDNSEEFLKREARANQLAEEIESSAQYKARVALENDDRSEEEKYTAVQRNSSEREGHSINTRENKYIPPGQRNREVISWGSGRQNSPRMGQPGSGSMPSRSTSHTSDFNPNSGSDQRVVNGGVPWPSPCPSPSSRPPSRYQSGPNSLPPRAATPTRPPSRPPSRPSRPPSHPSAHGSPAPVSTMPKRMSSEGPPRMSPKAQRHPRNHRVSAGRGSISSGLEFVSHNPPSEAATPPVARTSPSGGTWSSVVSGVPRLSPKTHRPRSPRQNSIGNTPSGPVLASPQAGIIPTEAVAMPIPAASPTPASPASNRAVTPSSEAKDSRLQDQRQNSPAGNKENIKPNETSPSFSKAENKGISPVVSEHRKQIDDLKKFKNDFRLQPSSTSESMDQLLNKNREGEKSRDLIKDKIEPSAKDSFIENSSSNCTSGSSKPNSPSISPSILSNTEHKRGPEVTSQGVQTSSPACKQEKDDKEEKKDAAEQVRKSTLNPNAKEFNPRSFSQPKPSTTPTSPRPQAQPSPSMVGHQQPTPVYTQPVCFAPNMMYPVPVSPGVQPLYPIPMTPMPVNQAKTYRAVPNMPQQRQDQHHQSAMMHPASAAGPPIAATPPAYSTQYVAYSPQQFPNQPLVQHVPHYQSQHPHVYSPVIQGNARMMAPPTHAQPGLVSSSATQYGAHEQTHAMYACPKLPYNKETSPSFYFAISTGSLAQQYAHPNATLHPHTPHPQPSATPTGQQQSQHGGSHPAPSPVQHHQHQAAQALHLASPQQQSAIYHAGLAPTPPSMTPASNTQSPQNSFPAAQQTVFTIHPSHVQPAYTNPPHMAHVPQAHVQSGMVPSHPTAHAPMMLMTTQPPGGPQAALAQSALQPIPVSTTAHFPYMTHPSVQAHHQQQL

Row | Compound | Potency
1 | COc1ccc(-c2c(C)c3ccc(O)c(CN4CCCC4)c3oc2=O)cc1OC | inactive
2 | COc1ccc(C(C)NCCC(c2ccc(OC(C)C)cc2)c2ccccc2OC)cc1 (centres undefined) | 39.8 µM (active)
3 | CCc1ccc2c(c1)/C(=C/C(=O)c1cccs1)C(=O)N2 | 20 µM (active)
4 | Cc1nn(C)c(C)c1N1C(=O)c2cccc3c(N)ccc(c23)C1=O | inactive
5 | Cc1ccc(S(=O)(=O)NCCc2cn3nc(C)c(C)nc3n2)cc1C | inactive
6 | O=C(CCCN1C(=O)c2cccnc2C1=O)Nc1ccccc1F | inactive
7 | N=c1c(C(=O)NCC2CCCO2)cc2c(=O)n3ccccc3nc2n1CCCO (centres undefined) | inactive
8 | CCOc1ccccc1-c1nc(-c2ccc(C)nc2OC)no1 | inactive
9 | Nc1c(C(=O)C2CC2)sc2nc(-c3ccccc3)cc(C(F)(F)F)c12 | inactive
10 | O=C(c1ccc(Br)cc1)c1sc(N2CCOCC2)nc1-c1ccccc1 | inactive
11 | CC(C)Cc1ccc(C(C)C(=O)Nc2ncccn2)cc1 (centres undefined) | inactive
12 | Nc1nc2ccccc2cc1S(=O)(=O)c1ccccc1 | inactive
13 | CC(C)(C)[S+]([O-])N1Cc2cc(C(=O)NCc3ccc(Oc4ccccc4)cc3)nc(-c3cccc(-c4cc5ccccc5o4)c3)c2[C@H]1CCO (some centres undefined) | 35.5 µM (active)
14 | Cn1cc(C(=O)N/N=C/C(Br)=C/c2ccccc2)ccc1=O | 15.8 µM (active)
15 | Cc1cc(C)c(C#N)c(OCc2ccc(Cl)nc2)n1 | inactive
16 | Cc1ccc(/C=C2\Oc3c(ccc(O)c3CN3CCN(C)CC3)C2=O)cc1 | inactive
17 | O=C1OCCN1C(=O)[C@H]1[C@H](c2ccc(Cl)cc2)C(c2ccc(F)cc2)=NN1c1ccc(Br)cc1 | inactive
18 | Cc1nc(NS(=O)(=O)c2ccccc2)sc1C(=O)NN | inactive
19 | CCC(=O)NCCCNc1nc2c(C)cccc2cc1C#N | inactive
20 | Cc1ccc(N(CCC#N)C(=O)CCl)cc1C | 35.5 µM (active)
21 | CCOc1ccc(C(=O)COC(=O)Cn2cnc3c2c(=O)n(C)c(=O)n3C)cc1 | inactive
22 | O=C(CCCn1c2ccccc2c(=O)c2ccccc21)Nc1cccc(Cl)c1 | inactive
23 | O=C(Nc1cccc(S(=O)(=O)N2CCCCC2)c1)c1ccc(OCC2CCCO2)cc1 (centres undefined) | inactive
24 | Cc1cc(NC(=O)C(C)SCC(=O)O)no1 (centres undefined) | inactive
25 | Cc1cccc(N2C(=O)CC(NNc3nc4ccccc4s3)C2=O)c1 (centres undefined) | inactive

Row | Compound | Potency
26 | OC(c1cccc(Cl)c1)c1nc(-c2ccc(Oc3ccccc3)cc2)c[nH]1 (centres undefined) | 39.8 µM (active)
27 | Nc1nnn(CC(=O)N/N=C/c2ccncc2)n1 | inactive
28 | Cc1ccc(C2=CC(c3ccc(N(C)C)cc3)n3nnnc3N2)cc1 (centres undefined) | inactive
29 | CCCCNC(=O)NNc1nc(Cl)cc(C)c1C#N | inactive
30 | CCOc1cc(/C=C2\CN(C)C/C(=C\c3ccc(O)c(OCC)c3)C2=O)ccc1O | 15.8 µM (active)
31 | CCCc1cc(=O)oc2c(C)c(O)c(CN3CCCCC3)cc12 | inactive
32 | CCN(CC)C(=O)c1sc2nc(-c3ccccc3)ccc2c1N | inactive
33 | Cn1cnc([N+](=O)[O-])c1S(=O)(=O)Oc1ccc(Cl)cc1 | 31.6 µM (active)
34 | COc1ccc(C(=O)Nc2ccc(OCC(=O)N3CCOCC3)cc2)c(OC)c1OC | inactive
35 | c1cn2c(NC3CCCC3)c(-c3ccc(N4CCOCC4)cc3)nc2cn1 | inactive
36 | COc1cccc2sc(Nc3nnc(-c4ccc(F)cc4)o3)nc12 | 31.6 µM (active)
37 | Cc1ccc2c(c1)C(c1ccccc1)N(C(=O)COc1ccc(Cl)cc1Cl)CC(=O)N2 (centres undefined) | 28.2 µM (active)
38 | O=C(Nc1ccc(N2CCOCC2)c(Cl)c1)c1cc2ccccc2o1 | 39.8 µM (active)
39 | c1cc(SC2CCCCC2)cc(-c2nc3cnccn3c2NC2CCCCC2)c1 | inactive
40 | O=[N+]([O-])c1cccc(S(=O)(=O)NC2CC3CCC2C3)c1 (centres undefined) | inactive
41 | Cc1ccc(NC(=O)COC(=O)c2c[nH]c3ccccc23)cc1C | inactive
42 | CC(C)CN(CC(C)C)CC(O)Cn1cc(/C=C/C(=O)c2ccccc2)c2ccccc21 (centres undefined) | inactive
43 | CSc1ccc(CN(C)CC(=O)Nc2ccc(C)cc2Br)cc1 | inactive
44 | CC1(C)CCCN(C(=O)c2ccc3c(c2NCCO)C(=O)c2ccccc2C3=O)C1 | 20 µM (active)
45 | CC/C(=N\Nc1ccc([N+](=O)[O-])cc1[N+](=O)[O-])c1ccc(O)cc1 | 8.91 µM (active)
46 | C=CCN(CC=C)CCOc1cccc(Oc2ccccc2)c1 | inactive
47 | Cc1ccc(CNC(=O)CN(c2ccc(C(C)C)cc2)S(=O)(=O)c2c(C)n[nH]c2C)cc1 | 35.5 µM (active)
48 | Cc1ccc2nc(C3CCCCC3)c(Cc3cccc(Cl)c3)n2c1 | 39.8 µM (active)
49 | COCCCn1c(=N)c(C(=O)NC2CCCC2)cc2c(=O)n3cc(C)ccc3nc21 | inactive
50 | COCc1cc(C)nc2sc(C(=O)Nc3ccccc3C)c(N)c12 | inactive

Row | Compound | Potency
51 | CC1(C)CC(=O)C2=C(C1)c1c(ccc3ccccc13)NC2c1ccc(OCC(=O)O)cc1 (centres undefined) | inactive
52 | N#Cc1c(-c2ccncc2)cc(-c2ccc(F)cc2)nc1N | inactive
53 | Cc1ccccc1N(C(=O)c1snc(C(N)=O)c1N)C(C(=O)NCC1CCCO1)c1ccc(F)cc1 (centres undefined) | inactive
54 | COc1cccc(CN2CC(C(=O)N3CCSCC3)CCC2=O)c1 (centres undefined) | inactive
55 | COc1ccc(C(=O)/C=C/Nc2ccc(S(=O)(=O)Nc3cc(OC)nc(OC)n3)cc2)c(OC)c1 | inactive
56 | CCc1c(-c2ccccc2)nc2nc(C)c(C)nn12 | inactive
57 | COC(=O)C1CCN(C(=O)COC(=O)c2ccc(N3CCCC3=O)cc2)CC1 | inactive
58 | CN(C)CC(C(=O)c1ccccc1)c1ccccc1 (centres undefined) | 20 µM (active)
59 | C#CCOCCOCCOCCNc1nc(N2CCN(C(=O)CCCCCCCCCCNC(=O)[C@H]([C@@H](C)CC)n3cc(CCCCN=C(N)N)nn3)CC2)nc(N2CCN(C(=O)CCCCCCCCCCNC(=O)[C@H](CO)n3cc(CCCSC)nn3)CC2)n1 | 35.5 µM (active)
60 | CN(C(=O)c1ccc(NC(=O)c2ccco2)cc1)c1ccccc1 | 7.08 µM (active)
61 | COc1ccc(-c2noc(CSc3nnc(Cc4ccccc4)n3-c3cccc(C)c3)n2)cc1 | 39.8 µM (active)
62 | Cc1nc(SCc2ccccc2)c2ccsc2n1 | inactive
63 | COc1ccc(C2=NS(=O)(=O)N(C)C(C(=O)NC3CCCC3)=C2)cc1 | inactive
64 | CNC(=O)c1sc(N2N=C3/C(=C/c4ccccc4)CCCC3C2c2ccccc2)nc1C (centres undefined) | inactive
65 | CSc1ccc(CN(C)Cc2nc(O)c3ccccc3n2)cc1 | inactive
66 | CCOc1ccc(C2c3c(-c4ccc(C)cc4)n[nH]c3C(=O)N2c2ccc(Cl)cc2)cc1 (centres undefined) | 39.8 µM (active)
67 | O=C1C=CC(=O)C(CNc2ccc(C(=O)OCc3ccccc3)cc2)=C1 | 23.8 µM (active)
68 | CCn1cc(C2N3CC4(C)CN2CC(C)(C3)C4=O)c2ccccc21 (centres undefined) | inactive
69 | C=CCNC(=O)C(C#N)c1nc2ccccc2nc1N1CCCCCC1 (centres undefined) | inactive
70 | Cc1cccn2c(=O)c3cc(C#N)/c(=N\C(=O)c4ccncc4)n(CCCOC(C)C)c3nc12 | inactive
71 | C#CCOCCOCCOCCNc1nc(N2CCN(C(=O)CCCCCCCCCCNC(=O)[C@@H](CCC(=O)O)n3cc(CCCCCN)nn3)CC2)nc(N2CCN(C(=O)CCCCCCCCCCNC(=O)[C@H](CCCCN)n3cc(C[C@@H](C)CC)nn3)CC2)n1 | 31.6 µM (active)
72 | Oc1ccc(C2C=C(c3ccc(F)cc3)Nc3ncnn32)cc1 (centres undefined) | inactive
73 | COc1ccc(-n2c(=O)/c(=C\c3cccs3)s/c2=C(/C#N)C(=O)NCCN2CCOCC2)cc1 | inactive
74 | CC(C)[C@H](NC(=O)OC(C)(C)C)c1nnc(S(=O)(=O)Cc2c(F)cccc2Cl)o1 | 22.4 µM (active)
75 | C=CCN1C(=O)/C(=C2\C(=O)Nc3ccccc32)S/C1=N/c1ccc(O)cc1 | 31.6 µM (active)

Row | Compound | Potency
76 | Clc1ccc(-n2nnnc2Sc2ncnc3sccc23)cc1 | 20 µM (active)
77 | O=C(c1cnc2nc3ccccc3n2c1)c1cc(F)ccc1O | inactive
78 | CC(=O)O/N=C/c1c(NCc2ccccc2)nc2c(C)cccn2c1=O | inactive
79 | O=c1oc2c(CN3CCN(CCO)CC3)c(O)ccc2cc1-c1ccccn1 | inactive
80 | COc1ccc(C(=N)NOC(=O)/C=C/c2ccccc2)cc1 | inactive
81 | CSCCC(NC(=O)/C(=C/c1ccc2c(c1)OCO2)NC(=O)c1cccc([N+](=O)[O-])c1)C(=O)O (centres undefined) | inactive
82 | Cc1cccn2c(=O)c3cc(C#N)/c(=N\C(=O)c4ccccc4)n(Cc4ccco4)c3nc12 | inactive
83 | COc1ccc(CC(=O)NC2CCCc3ccccc32)cc1 (centres undefined) | inactive
84 | CSc1ccccc1NC(=O)CN(C)C(=O)CNc1ccc(C(F)(F)F)cc1[N+](=O)[O-] | inactive
85 | Nc1c(-c2ccc3c(c2)OCCO3)oc2ccccc2c1=O | inactive
86 | Cc1ccccc1-c1nc(C#N)c(N2CCCCC2)o1 | inactive
87 | O=C(c1cnn(-c2ccc(Cl)cc2)c1)c1ccccc1O | inactive
88 | C/C(=N\NC(=O)Cc1csc(N2CCOCC2)n1)c1ccc(Cl)c(Cl)c1 | inactive
89 | O=C(CCl)N1CCN2C(=O)c3ccccc3C12c1ccc(Cl)cc1 (centres undefined) | 21.2 µM (active)
90 | COc1ccc(C(=O)NCCNc2nc3c(C)cccc3cc2C#N)cc1OC | inactive
91 | CCc1ccc2oc(-c3ccc(OC)cc3)cc(=Nc3cccc(C(=O)O)c3)c2c1 | inactive
92 | COc1ccc(C2CC(c3cccs3)=NN2c2ccc(C=O)cc2)cc1 (centres undefined) | inactive
93 | CC(=O)N1CCSc2ccc(S(=O)(=O)N3CCC(C)CC3)cc21 | inactive
94 | Cc1ccc(NC(=O)Cc2nc(-c3c[nH]c(C(=O)N4CCCC4)c3)cs2)c(C)c1 | inactive
95 | COc1ccc(Nc2ccc3c(c2)=NC2(CCCCC2)[N+]=3[O-])cc1 | 20 µM (active)
96 | COc1ccc(C2c3[nH]c4ccccc4c3CCN2CCCn2cccn2)c(C)c1C (centres undefined) | inactive
97 | N#C/C(=C\Nc1ccc2c[nH]nc2c1)c1nc(-c2ccc(Cl)cc2)cs1 | inactive
98 | Cc1ccc(Sc2ncccc2C(=O)N(C)Cc2cccs2)c(C)c1 | inactive
99 | Cc1ccc(C(=O)C(C(=O)/C=C/c2ccccc2)=C2SCCCS2)cc1 | 25.1 µM (active)

Reference: ChEMBL document CHEMBL1201862, “PubChem BioAssay data set” (2004)
